Screening results (PubChem)
Many of the other results were omitted from the sample, so hits are more common in it than they were.
NS1 inh = qHTS Assay for Inhibitors of Influenza NS1 Protein Function; Potency, µM (highest dose often 46.1 µM), inactives show top-dose activity, positive = more growth; 0.4% of 270,000 active; AID 2326, 2010; calls by dose curve; note: potency is the fitted concentration of half-maximal effect; actives are rising curves; nearly all actives have a fitted effect of over 50% in size
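A cell-based growth assay was used: compounds that relieve NS1-induced slow growth of budding yeast raise OD600. Assay medium was yeast nitrogen base with ammonium sulphate and -URA supplement, pH 6.0, with 2% galactose.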
AmpC detergent = qHTS Inhibitors of AmpC Beta-Lactamase (assay with detergent); 0.041% of 370,000 active; AID 485294, 2010; AmpC hydrolysis of nitrocefin, absorbance 480 nm, 0.01% Triton; Potency, µM (highest dose often 114 µM), without a hit: at the highest dose activity change, negative = inhibition, hits mostly inhibitors;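 note: potency is the fitted concentration of half-maximal effect; 0% = no-compound wells and -100% = no-enzyme wells; nearly all actives have a fitted effect of over 25% in size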
Target sequence (P00811 whole entry, looked up): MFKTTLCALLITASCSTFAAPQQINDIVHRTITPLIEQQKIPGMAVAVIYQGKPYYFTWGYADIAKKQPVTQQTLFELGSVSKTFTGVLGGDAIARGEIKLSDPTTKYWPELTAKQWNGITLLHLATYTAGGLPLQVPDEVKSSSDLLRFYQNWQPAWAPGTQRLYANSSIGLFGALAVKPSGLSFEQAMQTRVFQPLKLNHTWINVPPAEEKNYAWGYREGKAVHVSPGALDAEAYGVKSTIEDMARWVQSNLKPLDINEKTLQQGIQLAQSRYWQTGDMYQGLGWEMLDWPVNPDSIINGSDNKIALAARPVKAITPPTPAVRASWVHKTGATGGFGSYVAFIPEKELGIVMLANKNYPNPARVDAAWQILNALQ
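20 mM phosphate pH 7.0 + 0.01% (detergent screen) or 0.0001% Triton X-100; 5.3 nM AmpC reagent; cpd preinc 15 min RT; nitrocefin (800 uM stock) to start; A480 q20 s × 4 min; Activity was normalised to no-enzyme and no-compound control wells.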
AmpC inh no detg = qHTS Inhibitors of AmpC Beta-Lactamase (assay without detergent); P00811; 0.52% of 330,000 active; AID 485341, 2010; Potency, µM (titrated, usually from 57.1 µM), for the others: at the highest dose activity change, negative = inhibition, actives largely listed as inhibitors; AmpC nitrocefin hydrolysis, absorbance 480 nm, 0.0001% Triton;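 note: potency is the fitted concentration of half-maximal effect; plate controls were no compound for no effect and no enzyme for full effect; nearly all actives have a fitted effect of over 20% in size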
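20 mM phosphate pH 7.0 + 0.01% (detergent screen) or 0.0001% Triton X-100; 5.3 nM AmpC reagent; cpd preinc 15 min RT; nitrocefin (800 uM stock) to start; A480 q20 s × 4 min; Activity was normalised to no-enzyme and no-compound control wells.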
Cycloheximide cs = Cycloheximide Counterscreen for Small Molecule Inhibitors of Shiga Toxin; cell reporter, cycloheximide protein synthesis inhibition counterscreen; max response, %; 12% of 300,000 active; in the data active = max response mostly above about 13%, no sharp cut-off; inactive = mostly below about 14%; note: read at 38.3 µM for the half of the compounds with a filed dose; 0% is about no effect
Shiga toxin inh = A qHTS for Small Molecule Inhibitors of Shiga Toxin | Vero cells, Shiga toxin protein synthesis inhibition reporter | inhibition, % at 38.7 µM | 9.2% of 290,000 active | AID 2315, 2010; in the data active = inhibition mostly above about 28%, no sharp cut-off; inactive = mostly below about 43%; note: 0% is about no effect
An asterisk follows results filed as active; ? = inconclusive; nt = no result given; ! = not confirmed by another sample; [ ] = dose if it differs, or a comment. Unless noted, calls come from the whole dose curve; as a rule, active = well fitted curve in the direction sought with a large enough effect; inconclusive = small, poorly fitted or top-dose-only effect, or another doubt; inactive = no such curve, though single readings can be large; an effect the other way counts as inactive or inconclusive.

SMILES	NS1 inh	AmpC detergent	AmpC inh no detg	Cycloheximide cs	Shiga toxin inh
COc1ccc(C2=NN(S(C)(=O)=O)C(c3ccc4nccnc4c3)C2)cc1 (stereo not drawn)	0%	2%	6%	79*	60*
NC(=O)C1CCCN(C(=O)c2ccc3c(c2)NC(=O)CS3)C1 (stereo not drawn)	nt	-6%	-7%	nt	nt
CCOC(=O)c1cnc(SCc2ccc(C(C)(C)C)cc2)nc1N	3%	8%	-18%	-1	-12
COc1ccc(CC(=O)O/N=C(\N)Cc2ccc(OC)cc2)cc1	-12%	-10%	-11%	-3	28
COc1ccc(NCc2nc3ccccc3n2CCOc2ccc(C)cc2)cc1	?	1%	-17%	28*	47*
Cc1ccc(-c2nc(C#N)c(N3CCC(C)CC3)o2)cc1	-33%	1%	-12%	17*	65
Cc1c(C)n(CCCN(C)C)c2ncnc(Nc3ccccc3)c12	5%	-5%	11%	7	40
Cc1cccc(Nc2nc(-c3ccc(F)cc3)cs2)n1	-12%	-9%	-32%	46*	105*
CCCOC1CCCN(C(=O)c2ccc3oc(C(C)C)nc3c2)C1 (stereo not drawn)	3%	2%	35%	38*	94*
CN(C)c1ccc(/C=C/c2ccc3c4ccccc4ccc3[n+]2-c2ccccc2)cc1	nt	-13%	71%	-3	-18
O=C(/C=C(\O)c1ccccc1)C(=O)NNC(=O)c1ccccc1	2%	-8%	-35%	39*	52*
COc1ccc(CCNC(=O)CCc2ccc(S(=O)(=O)NC(C)C)cc2)cc1	8%	2%	-18%	-4	-1
C=C(C)[C@H]1CN[C@H](C(=O)O)[C@H]1CC(=O)O	1%	nt	nt	-5	47*!
COc1ccc(-n2c(=O)cc(N3CCCCCC3)[nH]c2=O)cc1	2%	-1%	-5%	9	10
Cc1ccc(S(=O)(=O)CCC(=O)OC2CC(C)OC2=O)cc1 (stereo not drawn)	nt	nt	-24%	nt	nt
COc1cc(OC)cc(C(=O)NNC(=O)c2ccc3c(c2)OCCO3)c1	nt	nt	-10%	nt	nt
Cc1cc(C)nc(N/N=C/c2ccc(Cl)cc2)n1	12%	9%	-10%	13*	32
CC(C)(C)n1cnc2cc(NCc3ccccc3Cl)ccc21	nt	-1%	nt	nt	nt
CCOc1ccc(CCn2c3c(c(=O)[nH]c2=O)C(NC(=O)c2ccccc2)(C(F)(F)F)C(=O)N3)cc1OCC (stereo not drawn)	nt	-1%	nt	nt	nt
O=C(O)/C=C/C(=O)Nc1ccccc1-c1ccccc1NC(=O)/C=C/C(=O)O	11%	-16%	-27%	-1	-5
FC(F)Sc1ccc(N=C2NN=C(c3ccc4c(c3)OCCO4)CS2)cc1	26%	-2%	-29%	25*	47*
Cc1cc(C)nc(Nc2ccc(C(=O)O)cc2)n1	1%	-7%	-11%	13	3
O=C(N/N=C/c1cn(-c2ccccc2)nc1-c1cccs1)c1ccncc1	-2%	1%	39%	32*	50*
CCC(C)NC(=O)c1c(N)n(/N=C/c2cccnc2)c2nc3ccccc3nc12 (stereo not drawn)	-4%	?	-1%	4	61
COc1cccc(NC(=S)NCc2cccs2)c1	8%	?	-13%	3	43*
SMILES	NS1 inh	AmpC detergent	AmpC inh no detg	Cycloheximide cs	Shiga toxin inh
O=C(CN(C(=O)CCC(=O)Nc1ccccn1)c1ccc2c(c1)OCCO2)NCCc1ccccc1	-1%	-10%	-5%	12*	29
CCC(=O)Nc1ccc2c(c1)ncn2-c1ccccc1C	-1%	5%	-5%	-3	14
Cc1ccc(N2CS(=O)(=O)/C(=C/N(C)C)C2=O)cc1	5%	5%	-6%	38*	77*
N/C(=N\OC(=O)Cc1ccccc1)c1ccc([N+](=O)[O-])cc1	-6%	-2%	-17%	30*	42*
Cc1ccc(C)c(NC(=O)n2ncc3cc(Cl)ccc32)c1	nt	10%	nt	nt	nt
CCSc1ncc(/C=N/Nc2ccc([N+](=O)[O-])cc2)n1C	6%	-10%	-18%	25*	55*
O=C(O)C(Cl)(c1ccccc1)c1ccccc1	0%	nt	nt	nt	nt
CCCC12CN3CC(C)(CN(C1)C3c1ccc(CC)cc1)C2=O (stereo not drawn)	nt	20%	nt	nt	nt
Cc1ccc(C(=O)Nc2onc(C)c2C#N)cc1	-13%	-3%	-22%	12*	11
O=C(NNC(=O)c1cccc2ccccc12)c1ccc2c(c1)OCO2	-2%	1%	-14%	24*	50*
COc1cc(OC)cc(C(=O)NC(C(=O)Nc2ccc3c(c2)OCO3)C(C)C)c1 (stereo not drawn)	nt	-1%	-32%	nt	nt
COc1ccc(OC)c(CCNC(=O)Cn2sc3nc(C)cc(C)c3c2=O)c1	?	50µM*	?	-5	-16
Cc1cc(C(=O)Nc2ccc(C(=O)O)cc2)c(C)o1	-12%	-2%	-18%	6	9
O=C(Nc1cc(N2CCOCC2)ncn1)c1ccccc1	-6%	-7%	-3%	16*	41
O=C(NC(=S)NCCOCc1ccc(Cl)cc1)c1cccnc1	-4%	1%	4%	8	-4
COc1ccc2c(c1)oc(=O)c1ccccc12	-7%	?	-11%	33*	71*
CC(=O)Nc1nc2cc3c(cc2s1)OCO3	-55%	-4%	-16%	31*	96*
O=C(NCc1ccccc1)c1c[nH]c2ccccc2c1=O	8%	-6%	-23%	1	15
Cc1ccc2oc(C(=O)N(Cc3cccc(F)c3)C3CCS(=O)(=O)C3)c(C)c2c1 (stereo not drawn)	nt	16%	nt	nt	nt
Cc1cccc(NC(=O)c2cnc3scc(C)n3c2=O)c1	-12%	?	-14%	19*	26*
COC(=O)N(C)c1nc2ccccc2s1	-17%	?	-5%	36*	65
Cc1ccc(S(=O)(=O)N2CCC(=O)N(C(COCc3cccc(Cl)c3)Cc3ccccc3)CC2)cc1 (stereo not drawn)	21%	?	4%	-1	9
CSCC[C@H](NC(=O)[C@H](CC(C)C)NC(=O)[C@H](Cc1c[nH]c2ccccc12)NC(=O)[C@H](CCC(N)=O)NC(=O)[C@@H](NC(=O)[C@H](Cc1ccccc1)NC(=O)[C@H](CC(=O)O)NC(=O)[C@H](CCC(N)=O)NC(=O)[C@H](C)NC(=O)[C@H](CCCNC(=N)N)NC(=O)[C@H](CCCNC(=N)N)NC(=O)[C@H](CO)NC(=O)[C@H](CC(=O)O)NC(=O)[C@H](CC(C)C)NC(=O)[C@H](Cc1ccc(O)cc1)NC(=O)[C@H](CCCCN)NC(=O)[C@H](CO)NC(=O)[C@H](Cc1ccc(O)cc1)NC(=O)[C@H](CC(=O)O)NC(=O)[C@H](CO)NC(=O)[C@@H](NC(=O)[C@H](Cc1ccccc1)NC(=O)[C@@H](NC(=O)CNC(=O)[C@H](CCC(N)=O)NC(=O)[C@H](CO)NC(=O)[C@@H](N)Cc1cnc[nH]1)[C@@H](C)O)[C@@H](C)O)C(C)C)C(=O)N[C@@H](CC(N)=O)C(=O)N[C@H](C(=O)O)[C@@H](C)O	nt	nt	nt	18	-8
Cc1ccc(-n2[nH]c(C)c(/C=N/NC(=O)c3ccc(O)cc3O)c2=O)cc1	-8%	3%	-46%	25*	73*
O=C(CN1C(=O)COc2ccccc21)NCCCN1CCCCC1	1%	0%	-9%	-1	-2
SMILES	NS1 inh	AmpC detergent	AmpC inh no detg	Cycloheximide cs	Shiga toxin inh
c1ccc(C2=Nc3cccnc3C(c3ccccc3)=NN2)cc1	nt	1%	33%	34*	92*
Fc1cccc(/C=N/Nc2ccc(Cl)nn2)c1	1%	0%	-12%	41*	47
CCOc1cccc(CC(=O)N2CCc3c([nH]c4ccc(OC)cc34)C2c2ccc(F)cc2)c1OCC (stereo not drawn)	nt	-12%	nt	nt	nt
Cc1[nH]c2ccccc2c1-c1csc(N)n1	22%	-11%	-39%	-3	7
CCOC(=O)c1c(NC(=O)c2ccc(S(=O)(=O)N(C)C3CCCCC3)cc2)sc2c1CCN(C(C)C)C2	nt	-4%	nt	nt	nt
COc1cc(CN2CCN(C(=O)c3ccc(-c4ccccc4)cc3)CC2)cc(OC)c1OC	0%	2%	-11%	19*	98*
Cc1cnn(C(=S)NCCc2ccccc2)c1	-88%	?	-16%	34*	77*
